Inconclusive results are not listed. Where a call stands in place of a potency, no number is given. A number with no mark means an inactive call. The source made the active and inactive calls. The call rests on the fitted dose curve; in most records, active means well fitted cell-killing curve with a large enough effect; inconclusive means small, poorly fitted or top-dose-only effect, or effect the other way; inactive means flat fitted curve, though single readings scatter.
How the values were obtained:
[1] = tested on: Tov-21-G; assay: Primary qHTS to identify gynecologic anti-cancer compounds using libraries of approved drugs and bioactive compounds (AID 1345084); conditions: Gynecologic cancer cell panel viability, ATPlite luminescence, 48 h; series mostly up to 57.5 µM; further: nearly all actives have a fitted effect of over 55% in size
Summary of the method: (§1)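 Luminescence from the ATPlite ATP-monitoring reagent indicates viable cell number; lower signal means cytotoxicity. Cells received compound 16 h after seeding and were exposed for 48 h across five concentrations.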

[2] = tested on: Tov112D; assay: as above; conditions: Gynecologic cancer cell panel viability, ATPlite luminescence, 48 h; series mostly up to 57.5 µM
Summary of the method: as §1

Row | Compound | Potency [1] | Potency [2] | activity change, negative = cytotoxicity [1] | activity change, negative = cytotoxicity [2]
1 | C[C@@H](CC[C@@H]1[C@@]2(C)CCCC(C)(C)C2CC[C@@]1(C)O)CC(=O)O (stereo not given in full) | inactive | inactive |  | 
2 | C/C(=C\C(=O)C(C)C1CCC2C3=C(CCC21C)C1(C)CCC(=O)C(C)(C)C1(O)CC3)C(C)(C)O (stereo not given) | inactive | inactive |  | 
3 | H-DPPDPDRFYGMM-NH2 | inactive | inactive |  | 
4 | CC1(C(=O)O)CCCC2(C)C3CCC4CC3(CCC12)CC4(O)CO (stereo not given) | inactive | inactive |  | 
5 | COc1cc(/C=C/C(=O)OCC2OC(OC3(CO)OC(CO)C(O)C3O)C(O)C(O)C2O)ccc1O (stereo not given) | inactive | inactive |  | 
6 | COc1cc(C[C@@]2(O)CO[C@@H](c3ccc(O[C@@H]4O[C@H](CO)[C@@H](O)[C@H](O)[C@H]4O)c(OC)c3)[C@H]2CO)ccc1O | inactive | inactive |  | 
7 | COc1cc(O)c2c(c1)C1(OC2=O)C(C)=CC(=O)C1O (stereo not given) | inactive | inactive |  | 
8 | COc1c(O[C@@H]2O[C@H](CO)[C@@H](O)[C@H](O)[C@H]2O)c(CCC(=O)O)cc2ccoc12 | inactive | inactive |  | 
9 | CSCC1OC(n2cnc3c(N)ncnc32)C(O)C1O (stereo not given) | inactive | inactive |  | 
10 | C[C@@H]1C[C@@H](O)[C@@]23CO[C@]2(CO)C[C@@H](O)CC3[C@@]12CC(c1ccoc1)OC2=O (stereo not given in full) | inactive | inactive |  | 
11 | CC1OC(O[C@@H]2[C@H](O)[C@@H](OC3OC(CO)C(O)C(O)C3O)[C@H](OC(=O)[C@]34CCC(C)(C)C[C@H]3C3=CCC5[C@@]6(C)CC[C@H](O[C@@H]7O[C@H](C(=O)O)[C@@H](O)[C@H](O[C@@H]8OC[C@@H](O)[C@H](O)[C@H]8O)[C@H]7O[C@@H]7O[C@H](CO)[C@H](O)[C@H](O)[C@H]7O)[C@@](C)(C=O)C6CC[C@@]5(C)[C@]3(C)C[C@H]4O)O[C@@H]2C)C(O)C(O)C1OC1OCC(O)C(O)C1O (stereo not given in full) |  |  | -1.56% [at 6.55 µM] | 1.65% [at 6.55 µM]
12 | COc1ccc(C2(O)c3c(ccc4c3OC(C)(CCC=C(C)C)C=C4)NC(=O)C2OC)cc1 (stereo not given) | inactive | inactive |  | 
13 | C=C1C(OC(C)=O)[C@@]23CCC4[C@](C)(C(=O)O)CCC[C@@]4(C)[C@]2(O)CC[C@H]1C3 (stereo not given in full) | inactive | inactive |  | 
14 | NC(=O)NCCCC(NC(=O)Cc1ccccc1)C(=O)O (stereo not given) | inactive | inactive |  | 
15 | COc1cc(Nc2ccc([N+](=O)[O-])cc2C(=O)O)cc2ccccc12 | inactive | inactive |  | 
16 | CC1CCCCCCCc2cc(O)cc(O)c2C(=O)O1 (stereo not given) | inactive | inactive |  | 
17 | C=C1C(O)CCC2(C)CC3(OC)OC(=O)C(C)=C3CC12 (stereo not given) | inactive | inactive |  | 
18 | COc1c(-c2ccc(O)cc2)cc(OC)c2c1oc1cc(O)c(OC3OC(CO)C(O)C3O)cc12 (stereo not given) | inactive | inactive |  | 
19 | CC(C)/C=C1/NC(=O)C(C(C)C)n2c1nc1c(O)cccc1c2=O (stereo not given) | inactive | inactive |  | 
20 | CC1(C)CC[C@]2(C(=O)O)CC[C@]3(C)C(=CCC4[C@@]5(C)CC[C@H](O[C@@H]6O[C@H](C(=O)O)[C@@H](O)[C@H](O[C@@H]7O[C@H](CO)[C@H](O)[C@H](O)[C@H]7O)[C@H]6O[C@@H]6O[C@H](CO)[C@@H](O)[C@H](O)[C@H]6O)C(C)(C)C5CC[C@]43C)[C@@H]2C1 (stereo not given in full) |  |  | -6.57% [at 6.55 µM] | -3.27% [at 6.55 µM]
21 | CC[C@@H]1[C@H]2CCCCN3C(=O)C[C@H]([C@@H]4[C@H]1OC(=O)[C@H]4C)[C@@H]23 | inactive | inactive |  | 
22 | O=C(CCCCC1CCCCC1)N1CCC(c2cnc[nH]2)CC1 | inactive | inactive |  | 
23 | C[C@@H]1O[C@@H](O[C@H]2[C@H](O)[C@@H](O)[C@H](OC(=O)[C@]34CCC(C)(C)C[C@H]3C3=CCC5[C@@]6(C)CC[C@H](O[C@@H]7O[C@H](C(=O)O)[C@@H](O)[C@H](O)[C@H]7O)C(C)(C)C6CC[C@@]5(C)[C@]3(C)CC4)O[C@@H]2CO)[C@H](O)[C@H](O)[C@H]1O (stereo not given in full) |  |  | -3.13% [at 11.6 µM] | -16.2% [at 11.6 µM]
24 | CCOC(=O)c1ccc(NC2CCCCC2)c(N)c1 | inactive | inactive |  | 
25 | C/C=C/C=C/[C@@H]1O[C@](O)([C@H](CC)C(=O)NC/C=C/C=C(\C)[C@@H](OC)[C@@H](C)[C@@H]2O[C@H](/C=C/C=C/C=C(\C)C(=O)c3c(O)ccn(C)c3=O)[C@H](O)[C@@H]2O)[C@H](O)[C@H](O)C1(C)C |  |  | -0.814% [at 11.6 µM] | -0.13% [at 11.6 µM]
